# Compound activity from PubChem BioAssay.
# EP2 modulator: modulators of human EP2 prostaglandin E2 receptor | EP2-expressing cells, cAMP HTRF FRET, PGE2 co-stimulation | AID 940 | 260,000 tested, 0.83% active | P43116 | induction, % at 25 µM;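 active = compounds whose cAMP rise, as percent of the full-agonist control response, exceeds 60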;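 also: rat C6 glioma line stably carrying human EP2 under a CMV promoter; the protocol text gives 20 µM as final concentration; 100% = response of wells given 1 µM PGE2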
# Target sequence (P43116 whole entry, looked up): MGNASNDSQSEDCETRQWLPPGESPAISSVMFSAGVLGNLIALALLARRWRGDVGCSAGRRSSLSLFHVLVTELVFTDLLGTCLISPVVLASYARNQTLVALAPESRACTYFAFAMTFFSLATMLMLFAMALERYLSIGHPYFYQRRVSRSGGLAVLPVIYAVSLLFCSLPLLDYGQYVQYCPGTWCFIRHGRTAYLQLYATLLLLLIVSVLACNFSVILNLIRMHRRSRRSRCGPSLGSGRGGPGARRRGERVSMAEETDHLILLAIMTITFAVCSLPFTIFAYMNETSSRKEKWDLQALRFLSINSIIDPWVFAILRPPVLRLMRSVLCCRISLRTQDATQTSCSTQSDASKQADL
# S1P4 antag: antagonists of human S1P4 receptor. S1P4-expressing cells, antagonist mode, reporter read-out. inhibition, % at 4.98 µM. 220,000 tested, 0.26% active; in the data active = inhibition above about 29%;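 also: 0% = wells stimulated with agonist and 100% = vehicle wells without agonist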
# S1P3 antagonist: antagonists of human S1P3 receptor; CHO S1P3 NFAT-BLA reporter, FRET fluorescence, antagonist mode; Q99500; inhibition, % at 4.98 µM; 170,000 tested, 0.27% active;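 active = inhibition above the plate cutoff, the mean inhibition of test wells on that plate plus 3 SD, cut at about 28% in these data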;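 also: cells challenged with S1P at its EC80 of 0.8 µM; blue over green emission ratio from cleaved BLA substrate after 4 h stimulation; 0% = S1P-stimulated wells and 100% = unstimulated DMSO-only wells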
# EP2 antag: EP2 receptor (human) inhibition; C6 glioma cells expressing human EP2, cAMP TR-FRET; cells stimulated with saturating PGE2; 260,000 tested, 0.52% active; P43116; inhibition, % at 25 µM;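 active = percent inhibition above 40 after rounding to a whole number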;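 also: rat C6 glioma host cells with rolipram phosphodiesterase inhibitor present; the protocol text gives 20 µM as final concentration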
# S1P4 agonist: human S1P4 receptor agonism; activation, % at 4.98 µM; 220,000 tested, 0.35% active; S1P4-expressing cell line, agonist reporter assay; in the data active = activation above about 11%;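 also: 0% = DMSO vehicle and 100% = reference agonist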
# EP2 cAMP induct: EP2 receptor cAMP induction, counter-screens negative; AID 1080; 1,300 tested, 47% active; shares compounds with EP2 modulator; calls only at 20 µM (by protocol); C6 glioma EP2 cells, cAMP HTRF induction; plus low (about EC15) PGE2 agonist;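 active = cAMP induction above 50% in the main assay while under 30% in all four parallel counter assays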;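 also: rat C6 glioma cells stably expressing human EP2 receptor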
# An asterisk follows results filed as active; i = inactive; . = no result given; + = active, no number. This is a sample that favours compounds with a hit; in the whole collection about 1.9% have one here.
SMILES,EP2 modulator,S1P4 antag,S1P3 antagonist,EP2 antag,S1P4 agonist,EP2 cAMP induct
Cc1ccc(-n2nc3c(c2NC(=O)C(C)(C)C)CSC3)c(C)c1,36,-15,-9,9,1,.
COCCNC(=O)Cn1cc(/C=C2/C(=O)NC(=O)N(c3ccc4ccccc4c3)C2=O)c2ccccc21,-66,.,.,10,.,.
CC1(C)N=C(N)N=C(N)N1c1cccc(CN)c1,22,-14,-4,4,1,.
CCOC(=O)C1=NN(c2ccc(C)cc2)C2(S1)SC(C(C)=O)=C(C)N2c1ccccc1 (centres undefined),74*,-1,.,5,0,+
Cc1ccc(N/C(C(Cl)=C(Cl)Cl)=C(/Cl)[N+](=O)[O-])c(C)c1,73*,-6,-11,10,1,+
Cc1cc(O)c(C=O)c2c1C(=O)Oc1c(C)c(O)c3c(c1O2)C(O)OC3=O (centres undefined),51,.,.,13,.,i
CCC(c1nnnn1C1CCCCC1)N(Cc1ccccc1)Cc1cc2cc(OC)ccc2[nH]c1=O (centres undefined),57,.,.,8,.,.
O=C1C2C3c4ccccc4C(c4ccccc43)[C@@H]2c2nc3ccccc3n21 (some centres undefined),75*,-7,.,11,-1,+
CCN(c1cccc(C)c1)S(=O)(=O)c1ccc2c3c(cccc13)C(=O)N2,79*,-16,.,15,1,+
CCOC(=O)c1cnc(SC2CC(=O)N(c3ccccc3)C2=O)nc1N (centres undefined),-1,-11,.,9,-1,.
Cc1ccc2c(c1)cc(C)c1nn(Cc3ccccn3)c(=O)n12,-43,.,.,.,.,.
Cn1c(C(=O)N2CCCc3ccccc32)cc2sccc21,66*,-10,38,9,1,+
CC1(C)C2CCC(C2)C1(C)NC(=O)CNCCN1CCCC1 (centres undefined),-5,.,.,17,.,.
N#CCCSc1ncnc2c1oc1ccccc12,66*,-19,-23,9,-1,i
CN(C1CCCCC1)S(=O)(=O)c1ccc(-n2cnnn2)cc1,14,3,-10,8,-2,.
O=C(CSc1nc(Cc2ccccc2)nc2ccccc12)N1CCCCCC1,31,.,.,16,.,.
CCOC(=O)c1c(C)nc2ccccc2c1-c1ccccc1,85*,-21,-18,5,-1,+
COc1c(O)ccc(/C=C(\C#N)c2nc3ccccc3[nH]2)c1[N+](=O)[O-],79*,-8,19,2,2,+
c1cncc(-c2nc(N3CCCCCC3)c3ccccc3n2)c1,74*,-20,16,.,6,+
CCc1ccc(NC(=S)N(Cc2ccccc2)Cc2ccccn2)cc1,70*,3,-6,18,0,i
C=C1CCC2C(CC2(C)C)C(=C)CC/C1=N/O (centres undefined),55,.,.,15,.,i
CCCCOc1c(Br)cc(/C=N/O)cc1OCC,66*,-7,.,.,-5,i
CN(C(=O)CSc1nnc(-c2ccc(F)cc2)o1)C1CCCCC1,60,.,.,7,.,.
CCCCCCC/C=C\CCCCCCCCC(=O)O,94*,.,.,10,.,+
Cc1cccc(CSc2ncnc3ccccc23)c1,71*,-5,0,7,2,i
SMILES,EP2 modulator,S1P4 antag,S1P3 antagonist,EP2 antag,S1P4 agonist,EP2 cAMP induct
Cn1ccnc1C1(O)CCN(CC(=O)Nc2ccccc2N2CCOCC2)CC1,-4,.,.,7,.,.
Cc1ccc(-c2nc3ccccc3nc2Cl)cc1,65*,0,-19,8,0,i
COc1ccc(CN2C(=O)CN=C2Nc2cc(C)ccc2C)cc1,70*,4,.,10,2,i
CCCn1ncc(C(=O)N2CCC3(CC2)NC(=O)c2ccccc2O3)c1C,-27,.,.,8,.,.
CCCC(=O)Nc1ccccc1Sc1ncnc2scc(-c3ccccc3)c12,68*,-7,-2,6,0,i
COCCn1nnnc1CN(Cc1cc2ccc(C)cc2[nH]c1=O)C1CCCCC1,-33,.,.,6,.,.
O=c1c2c(nc3n1CCCCC3)-c1ccccc1CC21CCCCC1,66*,-24,.,6,5,+
COc1ccc(OC)c(C(=O)c2coc3ccc(OCC(=O)O)cc23)c1,65*,-24,.,14,2,i
CC(C)NC(=O)Cn1c(=O)n(C(C)C)c2ncccc21,-9,.,.,9,.,.
Cc1cc(C)cc(-n2nnnc2SCC(=O)Nc2ccc3c(c2)OCO3)c1,11,.,.,13,.,.
Cc1cnc(C(=O)N2CCC3(CC2)NC(=O)c2cc(Cl)ccc2N3)cn1,17,.,.,2,.,.
COc1cccc(/C(O)=C2/C(=O)C(=O)N(CCCN3CCOCC3)C2c2cccnc2)c1 (centres undefined),-7,.,.,20,.,.
NC(=O)c1c(NC(=O)CN2CCOCC2)sc2c1CCC2,13,-9,-8,9,0,.
CCOC(=O)C1=C(COCCN)NC(C)=C(C(=O)OC)C1c1ccccc1Cl (centres undefined),5,.,.,24,.,.
Cc1cccc(NCc2nc3ccccc3n2Cc2ccccc2)c1,66*,-5,.,-1,0,i
COc1ccc(C2C=C(c3ccccc3)Nc3ncnn32)cc1OC (centres undefined),-61,.,.,16,.,.
Cc1ccc(-n2nc3c(=S)[nH]nc(C)c3c2C)cc1,81*,-8,.,.,1,i
CC(C)Oc1nc(-c2ccccc2O)nc2ccccc12,80*,-12,-44,10,0,+
N#Cc1ccc(C(=O)NC2CCCc3ccccc32)cc1 (centres undefined),-17,-26,-12,6,-1,.
Cc1cc(OCC(=O)N2CCCCCC2)ccc1[N+](=O)[O-],17,-22,4,7,0,.
Cc1cc(C(=O)Nc2cccc(/C=C/C(=O)O)c2)c(C)o1,99*,0,.,3,1,+
C=CCn1c(SCC(=O)NCc2ccccc2)nnc1-c1ccncc1,-53,.,.,14,.,.
Cc1cc(NC(=O)C2C3C(=O)N(Cc4ccc(Cl)cc4)C(C(=O)NC4CCCCC4)C34C=CC2(C)O4)no1 (centres undefined),11,-18,.,.,1,.
NCCc1ccc(O)c(O)c1,28,-16,0,11,0,.
COC(=O)C1=NN(c2ccccc2)C2(S1)S/C(=C\c1ccccc1)C(=O)N2c1ccccc1 (centres undefined),11,6,.,12,-2,.
N#C/C(=C\c1cccnc1)c1ccc(Br)cc1,-2,5,5,12,1,.
CCN1C(=O)CS/C1=N\S(=O)(=O)c1ccc(Cl)cc1,-6,-8,-83,5,2,.
Cc1cccc2c1NC(=O)/C2=C\C(=O)c1cccs1,-8,24,.,24,1,.
CC1CCCN(c2nc3c(c(=O)[nH]2)CCN(Cc2c[nH]c4ccccc24)C3)C1 (centres undefined),-30,.,.,11,.,.
